Assay results taken from PubChem BioAssay AID745 (Emory University Molecular Libraries Screening Center, 2007).
Out of some 33,000 compounds screened, about 40 (0.1%) were called active. Rule as the data show it: active = z-score below about -3; inactive = the rest. The entries come from a sample that favours actives as a whole.

Experiment: inhibitors of measles virus growth in cells, primary screen, measles RdRp inhibitor project, cell-based, single point, HTS (AID 745)
Settings: infected Vero cells, GFP fluorescence, 64 h; hits give low values
In the case of `CCn1cc(C(=O)Nc2cc(Cl)ccc2OC)c(=O)c2ccc(C)nc21`, the z-score is reported as 0.75 (inactive).
With `C=CCC1(C#N)C(=S)NC(c2ccccc2)=C(C(=O)OCC)C1c1cccnc1` (configuration not stated) the z-score was 1.37 (inactive).
In the case of `CSCCC1(C(=O)O)NC(c2cc(I)ccc2O)C2C(=O)N(Cc3ccccc3)C(=O)C21` (configuration not stated), the z-score is reported as -0.74 (inactive).
In the case of `CCC(C(=O)NCCC(C)C)N1C(=O)CSc2ccc(C(C)(C)C)cc21` (configuration not stated), the z-score is reported as 0.55 (inactive).
For `Cc1ccccc1NCc1cccc([N+](=O)[O-])c1`, the z-score was 0.03 (inactive).
For `CCCCN(C)Cc1c(O)ccc2c(=O)c(Oc3ccc(CC)cc3)c(C(F)(F)F)oc12`, the z-score was -0.69 (inactive).
With `COc1ccccc1-c1nc2nc(C)cc(=O)n2[nH]1` the z-score was -0.19 (inactive).
For `CCOc1ccc(C(=O)Nc2cccc(-c3nc4cc(C)ccc4o3)c2)cc1Br`, the z-score was -0.49 (inactive).
For `COc1ccc(-c2cc(C(=O)Nc3sc4c(c3C(N)=O)CCCC4)no2)cc1`, the z-score was 0.31 (inactive).
With `CC(C)c1ccc(NC(=O)c2ccc(NC3CCCC(C)C3C)c([N+](=O)[O-])c2)cc1` (configuration not stated) the z-score was -0.26 (inactive).
With `Cc1ccc(S(=O)(=O)N2CCCCCC2)cc1C(=O)Nc1ccc(Br)cc1` the z-score was -0.48 (inactive).
For `O=C(O)CCNC(=O)Cn1cnc2sc3c(c2c1=O)CCCC3`, the z-score was 1.62 (inactive).
With `Nc1nc2ccccc2n1CCOc1ccc([N+](=O)[O-])cc1` the z-score was -0.25 (inactive).
For `Nc1c(C(=O)Nc2ccc(Br)cc2)sc2nc3c(c(-c4ccco4)c12)CCCCC3`, the z-score was -0.89 (inactive).
For `C=CCOC(=O)C1=C(C)N=C2SCCC(=O)N2C1c1ccc(Br)cc1` (configuration not stated), the z-score was -1.08 (inactive).
For `COc1ccc(NC(=O)Cn2c(=O)n(CCc3ccccc3)c(=O)c3c(C)c(C)sc32)cc1`, the z-score was 2.83 (inactive).
With `CCOc1ccc(N=C2NC(=O)C(CC(=O)Nc3ccc(Br)cc3)S2)cc1` (configuration not stated) the z-score was -0.81 (inactive).
In the case of `CCOC(=O)c1c(O)cc2ccccc2c1O`, the z-score is reported as 0.14 (inactive).
For `O=C(Nc1ccc(Oc2ccccc2)cc1)c1cn(-c2ccc(Cl)cc2)c(=O)c2ccccc12`, the z-score was -0.93 (inactive).
For `COc1nc(SC)nnc1C`, the z-score was -5.82 (active).
With `COc1ccc(NC(=O)CN2C(=O)C3C4CCC(C4)C3C2=O)cc1` (configuration not stated) the z-score was 0.52 (inactive).
With `Cc1c(C(=O)Nc2cccc(Cl)c2)oc2ccc(S(=O)(=O)N3CCOCC3)cc12` the z-score was -0.46 (inactive).
For `C=CCOc1ccc(NC(=O)C(=O)NC(C)c2ccccc2)cc1` (configuration not stated), the z-score was 0.77 (inactive).
For `Cc1ccc(CNC(=O)CCNC(=O)Cn2ccc3ccccc3c2=O)cc1`, the z-score was -0.31 (inactive).
In the case of `Cn1ncc([N+](=O)[O-])c1C#N`, the z-score is reported as -0.09 (inactive).
In the case of `CCOC(=O)Cc1nnc(NC(=O)c2ccc([N+](=O)[O-])cc2)s1`, the z-score is reported as -0.27 (inactive).
For `CC(C)Sc1oc(-c2ccc(F)cc2)nc1S(=O)(=O)c1ccc(Cl)cc1`, the z-score was -1.46 (inactive).
